# Reference: PubChem BioAssay
# Activity calls are given as the source filed them.
# Key:
# [1] = adipocyte viability effects, profiling panel, cell-based, 3T3-L1 adipocytes, calcein-AM fluorescence, 48 h, basal (AID 1163); conditions: 3T3-L1 adipocytes viability, higher = more signal
# [2] = HepG2 cell viability effects, profiling panel, calcein-AM fluorescence, 48 h, basal (AID 1164); conditions: higher = more signal
# [3] = MM1S cell viability effects, profiling panel, calcein-AM fluorescence, 48 h, basal (AID 1165); conditions: higher = more signal;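 note: viability of MM1S multiple myeloma cells under basal unstimulated conditions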
# [4] = basal RPMI8226 viability, no added stimulus, profiling panel, cell-based, calcein-AM fluorescence, 48 h, PK04 Diversity Set (AID 1166); conditions: RPMI8226 myeloma viability, higher = more signal;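 note: cells grown under basal conditions without added stimulus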
# [5] = basal HepG2 mitochondrial membrane potential changes, profiling panel, cell-based, JC-1 fluorescence, 24 h, 100 nL compound (AID 1167); conditions: higher = more signal
# [6] = basal 3T3-L1 adipocyte mitochondrial potential changes, profiling panel, cell-based, JC-1 fluorescence, 3T3-L1 adipocytes, 24 h, 100 nL compound (AID 1168); conditions: JC-1 mitochondrial fluorescence, higher = more signal, called active from +8 up or from −8 down
# [7] = basal RPMI8226 mitochondrial membrane potential changes, profiling panel, cell-based, JC-1 fluorescence, 24 h, 100 nL compound (AID 1169); conditions: RPMI8226 myeloma, JC-1 mitochondrial potential fluorescence, higher = more signal
# [8] = basal MM1S mitochondrial membrane potential changes, profiling panel, cell-based, JC-1 fluorescence, 24 h, 100 nL compound (AID 1170); conditions: higher = more signal
# [9] = A549 lung cancer cell viability effects, profiling panel, resazurin fluorescence, 24 h, PK04 Diversity Set (AID 1171); conditions: higher = more signal, called active from +8 up or from −8 down
# [10] = HepG2 liver cancer cell viability effects, profiling panel, resazurin fluorescence, 24 h, PK04 Diversity Set (AID 1172); conditions: higher = more signal
# [11] = basal S. cerevisiae growth modulation, no modifier, primary screen, OD600, strain BY4716, 24 h, basal condition (AID 1173); conditions: OD600, 24 h, higher = more signal, called active from +8 up or from −8 down
# [12] = MM1S myeloma cell viability, profiling panel, resazurin fluorescence, basal, 24 h, PK04 Diversity Set (AID 1174); conditions: higher = more signal, called active from +8 up or from −8 down;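 note: MM1S multiple myeloma cell line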
# [13] = target: Dihydroorotate dehydrogenase (quinone), mitochondrial (Plasmodium falciparum (isolate 3D7)) (UniProt Q08210); test: PfDHODH enzyme inhibitors, primary screen, biochemical, C-terminal His tag, absorbance 600 nm (AID 1175); conditions: DCIP absorbance 600 nm, higher = more signal, called active from +8 up or from −8 down;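 note: recombinant parasite enzyme with a five histidine tag at its C terminus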
# [14] = S. cerevisiae RM11-1a growth modifiers, primary screen, strain RM11-1a, OD600, basal, 24 h (AID 1177); conditions: OD600, 24 h, higher = more signal, called active from +8 up or from −8 down;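 note: cultures grown under basal conditions with no added stressor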
# [15] = E. coli acrAB mutant growth effects, primary screen, E. coli filamentation inducers, strain DRC39, OD650, 24 h (AID 1178); conditions: higher = more signal, called active from +8 up or from −8 down;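 note: growth measured as culture turbidity by optical density at 650 nm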
# [16] = E. coli acrAB mutant growth effects, primary screen, E. coli filamentation inducers, strain DRC39, OD650, 48 h (AID 1179);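 note: screen aims at cell division blockers that make cells filament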; conditions: E. coli DRC39 delta-acrAB growth, higher = more signal, called active from +8 up or from −8 down
# [17] = RPMI8226 myeloma cell viability, profiling panel, resazurin fluorescence, basal, 24 h, PK04 Diversity Set (AID 1180); conditions: higher = more signal;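 note: RPMI8826 multiple myeloma cell line at 5000 cells per well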
# [18] = target: E3 ubiquitin-protein ligase XIAP (Homo sapiens) (UniProt P98170); test: XIAP binders, primary screen, biophysical, small-molecule microarray, fluorescence 635 nm (AID 1181); conditions: small-molecule microarray binding, higher = more signal;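 note: score merges 667 nm emission and signal to noise over triplicate slides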
# [19] = test system: XIP peptide (Xip251-270) binding; test: small-molecule binders of XIP peptide, primary screen, biochemical, small-molecule microarray, fluorescence 635/667 nm, 0.1 µg/mL protein (AID 1182); conditions: fluorescent protein binding, 635 nm, higher = more signal, called active from +8 up or from −8 down
# XIP peptide (Xip251-270) = test: small-molecule binders of XIP peptide, primary screen, biochemical, small-molecule microarray, fluorescence 635/667 nm, 0.5 µg/mL protein (AID 1183); conditions: small-molecule microarray binding, fluorescence 635 nm; higher = more signal
# Dihydroorotate dehydrogenase (quinone), mitochondrial (Plasmodium falciparum (isolate 3D7)), sequence (Q08210 whole entry, looked up): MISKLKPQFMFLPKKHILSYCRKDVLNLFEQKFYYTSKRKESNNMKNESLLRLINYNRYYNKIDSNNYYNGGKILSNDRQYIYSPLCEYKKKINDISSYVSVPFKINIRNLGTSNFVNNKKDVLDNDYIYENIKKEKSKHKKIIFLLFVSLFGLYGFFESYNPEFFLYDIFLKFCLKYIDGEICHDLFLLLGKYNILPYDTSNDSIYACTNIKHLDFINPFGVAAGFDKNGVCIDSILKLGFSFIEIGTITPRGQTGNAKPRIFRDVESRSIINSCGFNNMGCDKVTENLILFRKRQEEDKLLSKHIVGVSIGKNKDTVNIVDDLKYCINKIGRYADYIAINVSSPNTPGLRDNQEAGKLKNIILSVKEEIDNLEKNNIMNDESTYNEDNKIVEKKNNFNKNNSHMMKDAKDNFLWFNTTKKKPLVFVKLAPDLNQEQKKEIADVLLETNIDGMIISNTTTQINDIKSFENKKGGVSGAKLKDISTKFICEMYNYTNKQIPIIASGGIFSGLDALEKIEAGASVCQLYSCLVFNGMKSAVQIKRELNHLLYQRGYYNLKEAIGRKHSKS
# E3 ubiquitin-protein ligase XIAP (Homo sapiens), sequence (P98170 whole entry, looked up): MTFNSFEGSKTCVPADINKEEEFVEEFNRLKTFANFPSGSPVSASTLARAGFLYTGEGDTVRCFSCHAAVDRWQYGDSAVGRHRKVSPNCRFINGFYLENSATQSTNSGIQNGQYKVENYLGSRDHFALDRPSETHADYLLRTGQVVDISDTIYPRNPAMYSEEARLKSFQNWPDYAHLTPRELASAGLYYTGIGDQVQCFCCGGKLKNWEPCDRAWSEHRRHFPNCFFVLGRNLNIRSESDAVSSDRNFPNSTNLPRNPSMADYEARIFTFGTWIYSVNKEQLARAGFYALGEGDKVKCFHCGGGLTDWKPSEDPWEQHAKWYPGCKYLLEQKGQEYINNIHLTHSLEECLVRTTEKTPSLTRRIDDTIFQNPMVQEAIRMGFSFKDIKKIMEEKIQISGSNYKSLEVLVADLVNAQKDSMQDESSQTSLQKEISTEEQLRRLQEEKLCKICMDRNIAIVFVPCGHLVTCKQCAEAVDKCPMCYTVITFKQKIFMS
SMILES,z-score [1],z-score [2],z-score [3],z-score [4],z-score [5],z-score [6],z-score [7],z-score [8],z-score [9],z-score [10],z-score [11],z-score [12],composite z-score [13],z-score [14],z-score [15],z-score [16],z-score [17],composite z-score [18],composite z-score [19],composite z-score (XIP peptide (Xip251-270))
C[N+](C)(C)CCCC[C@@H]1NC(=O)[C@H]2C[C@@H](C(=O)NCCCCCN)[C@@H](c3cccc(OCCO)c3)N2C1=O,2.1,-0.468,-0.433,-0.649,1.31,0.0454 (inactive),-0.773,0.0601,-0.156 (inactive),-0.148,-0.26 (inactive),1.53 (inactive),-0.407 (inactive),-0.286 (inactive),0.222 (inactive),-0.0647 (inactive),0.729,-0.163,0.713 (inactive),0.608
COC(=O)c1c2oc(c1C(=O)OC)C(=O)N[C@@H](C(C)C)Cn1nncc1C1(CCCCC1)NC(=O)N[C@H](CO)CC2,-0.5,0.619,0.276,-0.161,1.58,0.994 (inactive),0.144,1.08,2.11 (inactive),2.17,-3.46 (inactive),1.4 (inactive),0.62 (inactive),-0.989 (inactive),2.61 (inactive),2.18 (inactive),0.928,0.0623,-0.503 (inactive),-0.985
CCCCCN1CC=CC23O[C@@H]4/C=C\CCC(C)OC(=O)C4[C@H]2C(=O)N(CCO)[C@@H]3C1=O (stereo not given in full),2.4,0.277,2.91,-0.245,0.419,1.74 (inactive),0.791,1.17,0.095 (inactive),0.355,-0.734 (inactive),1.32 (inactive),0.0255 (inactive),0.121 (inactive),1.34 (inactive),1.11 (inactive),1.22,0.272,0.642 (inactive),-0.927
O=C1c2ccccc2[C@@]2(Cc3ccccc3N(CC(F)(F)F)C2=O)[C@H](c2ccc(CO)cc2)N1Cc1ccccc1C(F)(F)F,0.559,-0.167,0.733,-1.08,0.288,1.05 (inactive),0.753,0.197,-0.203 (inactive),0.528,-0.829 (inactive),1.02 (inactive),-3.56 (inactive),-0.49 (inactive),-0.136 (inactive),-0.344 (inactive),1.05,-0.0446,-0.765 (inactive),-1.23
COCCOC(=O)N1C(=O)[C@@]2(c3cc(C#CC4(O)CCCCCC4)ccc31)[C@H](c1ccc(O)cc1)N1[C@H](c3ccccc3)[C@H](c3ccccc3)OC(=O)[C@H]1[C@@H]2C(N)=O,1.46,0.638,-2.22,-4.23,-1.6,-0.385 (inactive),-0.735,0.246,0.928 (inactive),0.228,-1.38 (inactive),0.951 (inactive),0.194 (inactive),-0.95 (inactive),0.158 (inactive),0.155 (inactive),0.778,0.166,1.84 (inactive),0.821
O=C1N(CCS(=O)(=O)c2ccccc2)Cc2ccccc2[C@@H]2OC(c3ccc(OCCCO)cc3)=N[C@]12Cc1ccccc1,2.11,0.288,-0.0623,-0.222,0.194,0.401 (inactive),-1.11,-0.693,-0.77 (inactive),0.309,1.72 (inactive),-0.739 (inactive),0.913 (inactive),4.1 (inactive),2.25 (inactive),1.05 (inactive),-0.384,-0.121,1.73 (inactive),0.927
CCCNC(=O)[C@@H]1c2ccccc2C(=O)N(Cc2cc(C(F)(F)F)cc(C(F)(F)F)c2)[C@H]1c1ccc(CO)cc1,1.6,0.174,-0.298,-1,1.4,-0.652 (inactive),0.188,1.01,0.741 (inactive),0.397,-0.367 (inactive),1.52 (inactive),0.754 (inactive),0.288 (inactive),1.06 (inactive),-0.625 (inactive),1.63,-0.374,0.133 (inactive),0.219
Cc1ccc(S[C@]2(C(=O)NCCN3CCOCC3)CC(=O)N(Cc3cc(C(F)(F)F)cc(C(F)(F)F)c3)[C@@H]2c2ccc(CO)cc2)cc1,0.947,-0.0671,1.15,0.603,1.18,0.784 (inactive),-0.0854,0.685,3.33 (inactive),1.08,-1.76 (inactive),0.828 (inactive),-0.911 (inactive),-2.54 (inactive),1.01 (inactive),1.45 (inactive),0.672,0.0808,-0.316 (inactive),0.0326
CC(C)C[C@@H]1NC(=O)[C@H]2C[C@@H](C(=O)NCCCC[N+](C)(C)C)[C@@H](c3cccc(OCCO)c3)N2C1=O,0.753,-0.131,0.0808,-0.583,1.22,1.37 (inactive),-0.173,0.0969,-0.474 (inactive),0.417,-0.553 (inactive),0.932 (inactive),-30.9 (active),-0.915 (inactive),0.709 (inactive),0.569 (inactive),0.33,-0.0476,1.85 (inactive),0.705
COc1ccc(C#Cc2ccc3c(c2)[C@]2(C(=O)N3)[C@H](c3ccc(O)cc3)N3[C@H](c4ccccc4)[C@H](c4ccccc4)OC(=O)[C@H]3[C@@H]2C(=O)N2CCN(c3ncccn3)CC2)cc1,1.37,0.385,-0.233,-0.474,-0.16,1.57 (inactive),-0.719,0.463,0.682 (inactive),-0.169,0.0719 (inactive),0.95 (inactive),0.848 (inactive),0.537 (inactive),0.0488 (inactive),0.255 (inactive),1.19,-0.0062,1.62 (inactive),0.388
COc1ccc(C(=O)Nc2cccc(CN3C(=O)[C@@]4(O[C@@H](CCO)[C@H]([Si](C)(C)c5ccc(OC)cc5)[C@H]4C)c4ccccc43)c2)cc1,-0.301,-4.74,-2.7,-4.46,-1.97,2.77 (inactive),-0.972,-2.36,-5.62 (inactive),-6.42,-3.58 (inactive),-9.06 (active),-0.873 (inactive),2.06 (inactive),2.75 (inactive),1.55 (inactive),-6.22,0.0049,0.11 (inactive),0.115
CCOC(=O)C[C@H]1[C@H](OC(=O)c2ccc(C(=O)c3ccccc3)cc2)[C@@H](NC(=O)Cc2ccc(OC)cc2)c2cc(OCCCO)ccc2N1C(=O)Cc1ccc(OC)cc1,0.234,0.398,0.856,-0.481,2.05,0.755 (inactive),-0.131,0.356,1.54 (inactive),0.964,-1.99 (inactive),0.0905 (inactive),0.735 (inactive),-1.05 (inactive),1.74 (inactive),1.06 (inactive),0.678,0.0871,0.608 (inactive),0.0768
[N-]=[N+]=Nc1ccccc1[C@H]1OC(c2ccc(OCCCO)cc2)=N[C@@]1(Cc1ccccc1)C(N)=O,1.26,0.13,-3.09,-3.37,0.912,3.11 (inactive),-1.05,-1.45,-1.6 (inactive),0.0234,-1.69 (inactive),-1.29 (inactive),-0.227 (inactive),0.401 (inactive),2.24 (inactive),1.45 (inactive),-1.96,-0.0351,1.05 (inactive),0.657
Cc1ccc(N2C(=O)c3ccccc3[C@](C)(C(=O)NCC(F)(F)F)[C@@H]2c2ccc(CO)cc2)nc1,1.45,0.529,-0.436,-1.45,-0.106,-0.603 (inactive),0.54,1.04,0.451 (inactive),0.125,-1.08 (inactive),1.57 (inactive),0.534 (inactive),0.216 (inactive),0.24 (inactive),0.536 (inactive),1.4,0.0506,-0.0838 (inactive),-0.964
C=CCC(OC(C)=O)[C@@H]1[C@@H](N(Cc2ccc(-c3cccc(C(F)(F)F)c3)o2)C(=O)c2ccc(-c3ccccc3)cc2)c2cc(OCCCO)ccc2N1C(=O)Cc1ccc(OC)cc1 (stereo not given in full),0.935,1.29,1.18,0.72,3.72,0.0243 (inactive),-0.598,1.36,0.797 (inactive),0.421,0.0438 (inactive),1.29 (inactive),0.0258 (inactive),-0.93 (inactive),1.98 (inactive),1.21 (inactive),1.32,-0.0525,0.163 (inactive),-0.653
CC(C)(C)OC(=O)CC[C@@]1(C(=O)NCc2ccccc2)N=C(c2ccc(OCCCO)cc2)O[C@@H]1c1ccccc1CN=[N+]=[N-],2.98,-0.399,0.507,-1.04,2.13,0.179 (inactive),-1.12,0.236,0.392 (inactive),-0.169,-0.986 (inactive),0.725 (inactive),-0.182 (inactive),-0.496 (inactive),2.1 (inactive),0.824 (inactive),0.394,-0.227,1.42 (inactive),0.733
COc1ccc([Si](C)(C)[C@@H]2[C@@H](CC(=O)N3CCC[C@H]3CO)O[C@]3(C(=O)N(Cc4ccc(I)cc4)c4ccccc43)[C@H]2C)cc1,2.59,-2.95,-2.58,-4.35,2.47,1.67 (inactive),-1.04,-0.818,-2.59 (inactive),-1.37,-1.91 (inactive),-2.56 (inactive),0.413 (inactive),-0.289 (inactive),1.66 (inactive),0.78 (inactive),-2.59,0.0368,0.564 (inactive),0.534
